IL1B NFkB pot: enhancers of NFkB p65 translocation in HUVEC – imaging, IL-1B stimulus, high-content imaging, primary screen. HUVEC IL-1B NFkB p65 nuclear translocation imaging. activation, % at 2 µM. 94,000 compounds, 0.3% hits;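 active = activation above 40%, about the mean plus 3 SD, also judged a hit on visual image review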;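 note: percent activation is computed from the nuclear over cytoplasmic p65 intensity ratio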
HUVEC tox TNFa: cytotoxicity in TNFa-stimulated HUVEC, primary screen, cytotoxicity control for VCAM1 expression modulator project, imaging, Hoechst nuclei count; cell count reduction, % at 2 µM; HUVEC TNFalpha-stimulated, Hoechst cell count; 93,000 compounds, 0.17% hits;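 active = cell count reduction exceeding the screen mean by over 5 SD, scaled to untreated wells per plate, cut at about 78% in these data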;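 note: cells counted after 24 h of TNF alpha exposure following the 1 h pretreatment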
IL1B cytotox: cytotoxicity in IL-1B stimulated HUVEC, primary screen, cytotoxicity control for IL-1B NFkB translocation project, imaging, Hoechst nuclear count, IL-1B stimulus | 94,000 compounds, 0.41% hits | AID 845, 2007 | cell count reduction, % at 2 µM | HUVEC cell count loss;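 active = cell count reduction more than 3 SD above the screen-wide mean, cut at about 70% in these data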;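 note: normalized per plate to untreated control cells as the no-loss baseline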
E-sel TNF inh: E-selectin induction blockers in HUVEC – imaging, immunofluorescence, high content, primary screen; 120,000 compounds, 0.71% hits; HUVEC TNFa-induced E-selectin immunofluorescence; inhibition, % at 2 µM;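 active = inhibition above the batch mean plus 3 SD, and confirmed as a hit on visual image review, cut at about 43% in these data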;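 note: 0% = TNF-stimulated DMSO wells and 100% = unstimulated control wells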
VCAM1 TNFa inh: inhibitors of TNFa-induced VCAM1 expression, primary screen, imaging, HUVEC, TNFa stimulus, immunofluorescence. HUVEC TNFa-induced VCAM-1 immunofluorescence, high-content imaging. inhibition, % at 2 µM. 95,000 compounds, 0.48% hits;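 active = inhibition above the batch mean plus 3 SD, with images confirmed as a hit by eye, cut at about 37% in these data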;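 note: 0% = TNF-stimulated DMSO wells and 100% = unstimulated control wells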
NFkB transloc inh: inhibitors of IL-1B driven NFkB p65 nuclear import, primary screen, imaging, HUVEC, IL-1B stimulus, high-content imaging; HUVEC IL-1B NFkB p65 nuclear translocation imaging; inhibition, % at 2 µM; 94,000 compounds, 0.43% hits; AID 796, 2007;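 active = inhibition above about 30% together with a positive call from visual inspection of the well image, limit read from the data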;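 note: nuclear over cytoplasmic p65 intensity ratio measured by imaging; 0% = IL-1B stimulated DMSO wells and 100% = unstimulated DMSO wells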
The depositor's hits bear a star. Most compounds without a hit are left out; they make up all but 1.8% or so of the library.

For COc1cccc(S(=O)(=O)Nc2ccc(C(=O)N3CCN(C(=O)c4ccco4)CC3)cc2)c1 the results were IL1B NFkB pot 16, HUVEC tox TNFa -2, IL1B cytotox -37, E-sel TNF inh 97*, VCAM1 TNFa inh 26 and NFkB transloc inh -16.
For C=CCNCc1cccn1-c1sc2c(c1C#N)CCCC2 the results were IL1B NFkB pot -31, HUVEC tox TNFa 54, IL1B cytotox 8, E-sel TNF inh 4, VCAM1 TNFa inh 13 and NFkB transloc inh 31*.
Screening CCc1ccc(Nc2ncccc2C#N)cc1 returned IL1B NFkB pot 85*, HUVEC tox TNFa 28, IL1B cytotox -4, E-sel TNF inh -36, VCAM1 TNFa inh -12 and NFkB transloc inh -84.
O=C(CN1CCOCC1)Nc1nc2ccc(Br)cc2s1 was read as IL1B NFkB pot -11, HUVEC tox TNFa 16, IL1B cytotox 12, E-sel TNF inh 6, VCAM1 TNFa inh 15 and NFkB transloc inh 11.
For Cc1cc(C)c2nc(SCC(=O)N3CC(=O)Nc4ccccc43)c(C#N)cc2c1 the results were IL1B NFkB pot -13, HUVEC tox TNFa 89*, IL1B cytotox 54, E-sel TNF inh -36, VCAM1 TNFa inh 100* and NFkB transloc inh 13.
`COc1ccc(NC(=O)/C(Cl)=C(/Cl)S(=O)Cc2ccccc2Cl)cn1` (centres undefined) gave E-sel TNF inh 100*.
For COc1ccc(C2(NC(C)=O)CCN(C(=O)c3ccco3)CC2)cc1 the results were IL1B NFkB pot -2, HUVEC tox TNFa -7, IL1B cytotox 31, E-sel TNF inh 4, VCAM1 TNFa inh 16 and NFkB transloc inh 2.
`CCOC(=O)c1c(C)nn(Cc2cccc(Cl)c2)c1N` gave IL1B NFkB pot 0, HUVEC tox TNFa -40, IL1B cytotox -29, VCAM1 TNFa inh -3 and NFkB transloc inh 0.
COCCNC(=O)c1cc2nc3c(c(C(F)(F)F)n2n1)CCc1ccccc1-3 was read as E-sel TNF inh 29.
For COc1cccc(Nc2ncnc3nc[nH]c23)c1 the results were IL1B NFkB pot -20, HUVEC tox TNFa 25, IL1B cytotox 1, VCAM1 TNFa inh 13 and NFkB transloc inh 20.
For COc1ccc(CCNC(=O)COc2ncnc3cc([N+](=O)[O-])ccc23)cc1 the results were E-sel TNF inh 74*.
For Cc1nc(S(=O)(=O)N(C)Cc2ccccc2)c(C#N)c(C)c1Cl the results were IL1B NFkB pot -31, HUVEC tox TNFa 92*, IL1B cytotox -8, E-sel TNF inh -7, VCAM1 TNFa inh 78* and NFkB transloc inh 31*.
`Cc1cccc(C)c1NC(=O)CN(C)C(=O)/C=C/c1cccs1` gave E-sel TNF inh 93*.
`CC(C)(C)NC(=O)CSc1nsc(SCC(=O)NC(C)(C)C)c1C#N` gave IL1B NFkB pot 3, HUVEC tox TNFa 55, IL1B cytotox -7, VCAM1 TNFa inh 72* and NFkB transloc inh -3.
`O=C(COC(=O)c1ccccc1C(=O)c1ccc(Cl)c([N+](=O)[O-])c1)NC1CCCCCC1` gave IL1B NFkB pot -83, HUVEC tox TNFa 28, IL1B cytotox 47, E-sel TNF inh 9, VCAM1 TNFa inh 87* and NFkB transloc inh 83*.
`O=S(=O)(Nc1cccnc1Cl)c1ccc2c(c1)OCCO2` gave IL1B NFkB pot -10, HUVEC tox TNFa -11, IL1B cytotox 0, VCAM1 TNFa inh 18 and NFkB transloc inh 10.
CC(C(=O)Nc1ncn[nH]1)N1C(=O)c2ccccc2C1=O (centres undefined) was read as IL1B NFkB pot 23, HUVEC tox TNFa -18, IL1B cytotox 83*, E-sel TNF inh 3, VCAM1 TNFa inh 3 and NFkB transloc inh -23.
For CCN1C/C(=C/c2ccc(OC)c(O)c2)C(=O)/C(=C/c2ccc(OC)c(O)c2)C1 the results were E-sel TNF inh 60*.
CCOc1ccccc1N(CC(=O)OC)S(C)(=O)=O was read as IL1B NFkB pot -98, HUVEC tox TNFa -8, IL1B cytotox 71*, E-sel TNF inh -3, VCAM1 TNFa inh -4 and NFkB transloc inh 98*.
Screening Cn1c(CCNC(=O)C2CCCCC2)nc2cc(NC(=O)c3cccs3)ccc21 returned E-sel TNF inh 63*.
Screening CC1Cc2ccccc2N1C(=O)Cn1cc([N+](=O)[O-])cn1 (centres undefined) returned IL1B NFkB pot -4, HUVEC tox TNFa 4, IL1B cytotox -23, E-sel TNF inh -31, VCAM1 TNFa inh 4 and NFkB transloc inh 4.
`CCc1ncc(C(O)c2cccc(OC)c2OC)n1C` (centres undefined) gave IL1B NFkB pot -99, HUVEC tox TNFa -2, IL1B cytotox 90*, E-sel TNF inh -23, VCAM1 TNFa inh 5 and NFkB transloc inh 99*.
Screening CC(C)c1nnc(SCC(=O)Nc2ccc3c(c2)OCO3)n1C returned IL1B NFkB pot -6, HUVEC tox TNFa -20, IL1B cytotox -9, E-sel TNF inh -14, VCAM1 TNFa inh 17 and NFkB transloc inh 6.
Screening Clc1ccc(-n2cnnn2)cc1 returned IL1B NFkB pot 3, HUVEC tox TNFa 19, IL1B cytotox 2, VCAM1 TNFa inh -8 and NFkB transloc inh -3.
`CC(C)c1nnc(NC(=O)CCC(=O)N2CCN(C3CCCCC3)CC2)s1` gave IL1B NFkB pot 10, HUVEC tox TNFa 23, IL1B cytotox 12, E-sel TNF inh 21, VCAM1 TNFa inh 36* and NFkB transloc inh -10.
Screening C#Cc1ccc(C(=O)Nc2ccc(N3CCC(C)CC3)c(C(N)=O)c2)cc1 returned E-sel TNF inh 49.
`COC(=O)C1=C(C)n2nnnc2NC1c1ccc(Cl)cc1` (centres undefined) gave IL1B NFkB pot 42*, HUVEC tox TNFa 15, IL1B cytotox -4, E-sel TNF inh -45, VCAM1 TNFa inh 29 and NFkB transloc inh -42.
`O=C(Cc1ccc(-n2cccc2)cc1)NC1CCCCCC1` gave HUVEC tox TNFa -10, E-sel TNF inh -18 and VCAM1 TNFa inh 41*.
CC1CN(C(=O)Cc2ccc(-c3ccccc3)cc2)CC(C)O1 (centres undefined) was read as IL1B NFkB pot 33, HUVEC tox TNFa -4, IL1B cytotox -37, E-sel TNF inh -16, VCAM1 TNFa inh 17 and NFkB transloc inh -33.
Screening O=C(Nc1ccc2c(c1)OCO2)C1CC(=O)N(c2ccc3c(c2)OCCO3)C1 (centres undefined) returned E-sel TNF inh -20.
For COC(=O)C1=C(C)N(Cc2ccco2)C(=O)N[C@H]1c1cccc(C(F)(F)F)c1 the results were E-sel TNF inh -32.
For COc1ccc(NC(=O)c2cccnc2SC)cc1S(=O)(=O)N1CCCCC1 the results were E-sel TNF inh 12.
`O=C(O)C1C2C=CC(O2)C1C(=O)Nc1ccc(S(=O)(=O)Nc2ccccc2)cc1` (centres undefined) gave IL1B NFkB pot -21, HUVEC tox TNFa -16, IL1B cytotox -2, E-sel TNF inh 21, VCAM1 TNFa inh 14 and NFkB transloc inh 21.
